High-throughput results as filed in PubChem.
An excerpt weighted towards active compounds, which were near 6.8% of everything screened.
Fluor 339 460: intrinsic fluorescence of library compounds, ex339/em460 – biochemical, MLSMR library, data from DPM-DC assay, artefact control, profiling panel. 65,000 tested, 5.5% active. compound autofluorescence, ex339/em460 nm, NADH buffer; stronger effect = higher value; 1 = no-compound wells, NADH background. fluorescence fold increase at 10 µM;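 active = at 10 µM, mean starting fluorescence two-fold or more over control wells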;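 note: signal is the first read of a kinetic run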
MK inhibit: S. pneumoniae mevalonate kinase inhibition; inhibition, % at 10 µM; purified MK, PK/LDH-coupled NADH absorbance 340 nm; 65,000 tested, 0.48% active;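 active = ranked among the strongest by inhibition in the single 10 µM screen, a fixed top-ranked set picked for dose follow-up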
Spn PMK inh: inhibitors of Streptococcus pneumoniae phosphomevalonate kinase; purified PMK, PK/LDH-coupled NADH absorbance 340 nm; inhibition, % at 10 µM; 65,000 tested, 0.49% active; AID 539;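 active = top-ranked compounds by inhibition in the single 10 µM screen, taking a fixed number of the strongest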;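 note: 0% = full reaction with DMSO carrier and 100% = background rate without enzyme reaction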
Abs 340nm: compound absorbs light at 340 nm; compound absorbance at 340 nm, fold over control; fold change at 10 µM; 65,000 tested, under 10 active;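 active = at 10 µM dose, initial 340 nm absorbance at least 2 fold that of control wells; inactive = change under 2 fold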;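 note: initial absorbance extrapolated from kinetic A340 decline of NADH oxidation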
NADH enzymes: blocks coupling enzymes of NAD/NADH assays. coupled PK/LDH NADH assays, four targets. IC50, µM (highest dose often 10 µM), without a hit: top-dose inhibition. 65,000 tested, 0.02% active. AID 774;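 active = single-dose screening hits from any of four coupled enzyme assays that gave an IC50 when retested across doses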;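 note: the DPM-DC format reads NADH fluorescence rather than 340 nm absorbance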
Spn DPM-DC inh: blocks S. pneumoniae diphosphomevalonate decarboxylase | 65,000 tested, 0.49% active | AID 556 | calls only at 10 µM | purified DPM-DC, PK/LDH coupled NADH fluorescence;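 active = the 320 compounds with the highest percent inhibition in the single-dose primary screen, excluding strongly autofluorescent ones, cut at about 32% in these data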;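 note: kinetic rate of NADH fluorescence loss reporting ADP formed by the decarboxylase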
Starred values were filed as active, the others as inactive; i = inactive; . = not tested or not shown; + = active, no number; [ ] = remark or other dose.

SMILES | Fluor 339 460 | MK inhibit | Spn PMK inh | Abs 340nm | NADH enzymes | Spn DPM-DC inh
COc1ccc(-c2nc(C#N)c(NCC3CCCO3)o2)cc1OC (configuration not stated) | 3.9* | 8 | 0 | 1.1 | 4% | .
Cc1cccc(NC(=O)c2cc(N3CCOCC3)nc3ccccc23)c1 | 1.9 | 10 | 2 | 1 | 4% | i
Cc1cccc(-c2nc(C#N)c(N3CCCCCC3)o2)c1 | 3.8* | 8 | 6 | 1.1 | 7% | .
CCOC(=O)C1CCN(Cc2cn[nH]c2-c2ccc(C)cc2)CC1 | 1.1 | 3 | 8 | 1 | 4% | i
Cc1c(Cl)cccc1Nc1ccccc1C(=O)O | 1 | 5 | 10 | 1 | 2% | i
CCOC(=O)CNc1c(-c2ccc(O)cc2)nc2ccc(Cl)cn12 | 1.8 | 6 | 5 | 1.1 | 7% | i
CN(C)c1ccc(-c2nnn(CC(=O)Nc3ccccc3N3CCOCC3)n2)cc1 | 1.3 | 3 | 7 | 1 | 4% | i
Cc1nn2cc(-c3ccc(N)cc3)nc2s1 | 1 | 1 | 17 | 1 | 6% | i
NC(=O)C1CCN(c2nc(-c3ccccc3)nc3ccccc23)CC1 | 1 | 6 | 6 | 1 | 1% | i
COc1ccc(-c2cc(C(=O)OCC(=O)N3CCCC3)c3ccccc3n2)cc1 | 2.9* | 0 | 19 | 1 | 17% | i
COc1cccc(OC)c1-c1nnc(-c2cn(C)c3ccccc23)o1 | 3.8* | 4 | 13 | 0.99 | 9% | .
Cc1ccc2nc(NC(=O)c3cccs3)sc2c1 | 1.5 | 0 | 0 | 1.1 | 3% | i
COc1cc2nc(CN3CCN(c4ncc(C(F)(F)F)cc4Cl)CC3)[nH]c(=O)c2cc1OC | 1.1 | 0 | 0 | 1 | 0% | i
CCn1c(SCC(=O)Nc2nc3ccc(C)cc3s2)nc2c(c1=O)SC(C)C2 (configuration not stated) | 1.1 | 0 | 19 | 1 | 6% | i
Cc1nc2n(n1)C(c1ccccc1)C1=C(CC(c3ccco3)CC1=O)N2 (configuration not stated) | 1.6 | 0 | 0 | 1.1 | 0% | i
COc1ccc(CNC(=O)C2CCN(S(=O)(=O)c3cccc4cccnc34)CC2)cc1 | 1.1 | 2 | 27* | 1 | 15% | i
CC1Cc2ccccc2N1c1ncnc2c1nnn2Cc1ccccc1 (configuration not stated) | 2.6* | 0 | 8 | 1.1 | 5% | i
CCN(CC)C(=O)C1CCCN(Cc2ccc(F)c(F)c2)C1 (configuration not stated) | 1.1 | 5 | 2 | 1 | 2% | i
COc1cc(OC)c(OC)cc1/C=N/n1c(C)nnc1C | 2.2* | 9 | 10 | 1.1 | 10% | .
Cc1cc(N2CCN(C(=O)c3ccco3)CC2)n2nc(-c3cccc(Cl)c3)cc2n1 | 0.7 | 8 | 2 | 1 | 15% | +
CCCCn1c(SCC(=O)Nc2cc(NC(=O)c3ccco3)ccc2C)nc2ccccc2c1=O | 1.8 | 13 | 6 | 1.1 | 10% | i
Clc1ccc2c(c1)[C@H]1OCC[C@H]1[C@@H](c1ccco1)N2 | 2.3* | 13 | 8 | 1 | 5% | +[fluoresces]
Cc1ccc(-c2c(C#N)c(N)nc3c2CCCCCC3)o1 | 2.2* | 2 | 6 | 0.92 | 4% | .
Fc1ccc(CN2CCSCC2)cc1Br | 1.1 | 0 | 2 | 1.1 | 1% | i
Cc1cc(N2CCN(C(=O)c3ccco3)CC2)n2nc(C)c(-c3ccccc3)c2n1 | 1.4 | 11 | 11 | 1.1 | 7% | i
Cc1ccc(S(=O)(=O)Nc2nc3ccccc3nc2NCc2ccco2)cc1C | 2.1* | 6 | 11 | 1.1 | 10% | i
O=C(CSc1ccc2nnc(-c3cccc(F)c3)n2n1)NCC1CCCO1 (configuration not stated) | 2.1* | 19 | 12 | 1 | 14% | i
COC(=O)c1c(NC(=O)c2ccco2)sc(C)c1C | 2.1* | 1 | 0 | 1.1 | 1% | .
Cc1oc2cc(O)ccc2c(=O)c1Oc1ccccc1Br | 2.2* | 0 | 5 | 1.1 | 3% | .
Cc1ccc(NC(=O)c2ccccc2O)cc1 | 1.3 | 0 | 0 | 1 | 2% | i
